# Results taken from PubChem BioAssay AID1508600 (Functional Genomics Laboratory (NCATS/FGL), 2020).
# Hit rate of the full screen: of about 53,000 sequences, about 3,700 (7%) were called active. The full list was thinned out, with actives kept by preference. A number with no mark means an inactive call.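 How the source made its calls: active means gene knockdowns whose robust z-score for IL-1 alpha signal is at least 2 or at most -2, so actives lie on both sides; inactive means the rest.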
# Experiment: Components of the Cytosolic LPS Sensing Pathway: Gene Identification via Genome-wide siRNA Screen;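 further: robust z of the log signal after scaling to non-targeting control siRNA wells of the plate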
# Settings: RAW264.7 macrophages, IL-1a HTRF, actives lie on both sides, screened at 100 nM (by protocol), cells primed 5 h with Pam3CSK4 first
# Method in brief: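 Knockdown: 100 nM siRNA, 48h, RAW264.7. Stimulation: Pam3CSK4 5 h, then LipidA via TransIT-TKO 24 h. Output: supernatant IL-1a HTRF, negative-control-normalized, log robust z-score; viability by CellTiter-Glo.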
row,Sequence,z-score
1,GGAGCUCUUUGACUUCUUGTT against Uqcrh,0.359
2,CCACAGAAUAAGACAAUAUTT against Fbxo34,-3.03 (active)
3,GGGUAUUUUGACAAUUUGGTT against Lrig3,-0.576
4,GGAAGACAAAGAUUCUAGUTT against Abcc1,-1.06
5,CGGUACAGGGUAAAGGACATT against Prss41,0.00568
6,GGCUUCCUUUUUGAAGCUATT against Slc35b4,0.258
7,GGAUUUGUACACACUUCAATT against Tcim,1.48
8,GCCCUAUAUAUCAUUCUAGTT against Rhoa,1.12
9,GCUAGAGGUGACUGAUGUCTT against Tti1,-1.26
10,CCACAGACAGUUAUUACUGTT against Adgre1,-1
11,GGAAGAGUUGGAGAAAAUUTT against Tex46,2
12,GGUCACAAUGGUUUAAGGATT against Tacr1,-0.943
13,CCAUUACAUCAGCUUUAUUTT against Pamr1,-0.845
14,GGAACUUAAGACUUUCAAGTT against Abcf2,0.904
15,GUUCCUGUUCCACUACUGCTT against Sts,-2.32 (active)
16,GAGGUUUGGCAGAAGUGCATT against Npff,-1.95
17,GCAAUAGCAUACCUACCAUTT against Desi2,-0.228
18,GGAGUGAUGUCUUCACUGATT against Snx31,-1.12
19,CCAUCACGGAUAAUCAUCGTT against 4931417E11Rik,-1.65
20,GGUUCAAGGUGAAGACUCCTT against Reg3b,0.793
21,GGAAGGUGUCUGUAAUAUATT against Slamf9,-0.0451
22,GCUUCUGCUUGUUCGCUAGTT against Usp17ld,2.7 (active)

row,Sequence,z-score
1,GGAUUCCUGAUUUCUUCAUTT against Snip1,0.915
2,GGGAAAGAUAAAUGUUUCCTT against Gucy1b1,1.89
3,GGAUGAAACGGGUGCCUAUTT against Kctd5,3.33 (active)
4,GGAGCAAUUCUACCGCUACTT against Fbxw5,-2.14 (active)
5,CCCGGAGUGGUCAGAAGUATT against Mapkapk2,-0.376
6,CCGAAAUGUGUGUUUUAAATT against Vapb,1.57
7,CCCUGGUGACUACGAGAAUTT against Chrna4,-0.462
8,CCAAAUAUCACACACCCGATT against Fam187a,0.798
9,GGACAAUAGGAGCCUUUAATT against Vmn1r211,0.125
10,CCUUUUGUUUUACCUACUCTT against Tbx22,2.32 (active)
11,GCGUGCUGGUUUUCUGAUUTT against Sbno2,0.333
12,GGUAGUGGACAGUUUUGACTT against Mrpl55,0.675
13,GGCAACAUGGUGAUCAUCGTT against Olfr323,-0.461
14,GGAAUCUCCACCAUACAGGTT against Vmn1r26,-0.263
15,GCCACUACCGAUUUUCCCUTT against Lctl,-2.29 (active)
16,GGUUUGUUGUUGUUUUUGGTT against Vezt,0.44
17,GGAACUGCCCAGUUCUUAATT against Ppan,0.424
18,GGUGACUAACGAGAUCAUUTT against Slc19a1,0.913
19,CCACCCUCUUCAUAACAGUTT against Med27,-0.82
20,GGCGGGUAGAUAUCAUGGGTT against Stn1,0.902
21,GGACACUUUCAGACCUUAGTT against Ankrd27,-0.116
22,CCAAAUGACAGCUAUGGCCTT against Gtf2ird2,-0.312

row,Sequence,z-score
1,GGAACUGGACUUAUUCCACTT against Wnt5b,0.652
2,CCACAAAGGAAUUCAUGAGTT against Dhx16,-1.41
3,GCAGAGACUACUUAGCAAGTT against Adprm,2.29 (active)
4,GGAGUUACGUAGAACUACCTT against Adam25,0.543
5,GCGGUCAAAUGCAACAAACTT against Fabp5,-0.33
6,GGAAAACCAGCACAAUUUATT against Cadm1,2.49 (active)
7,GGAGCAUUAUAUCAAUCCUTT against Zfp111,2.16 (active)
8,GCGGUUAUAAUGGGACCAUTT against Kif15,3.21 (active)
9,GCUAGUACUAUUACCUGCUTT against Enkd1,2.17 (active)
10,GGAUCAGACAUGCAAGAGGTT against Xlr5c,-1.81
11,GGAUCAUAAAAAGAAUCACTT against Gpr21,0.851
12,GGAAAGAUUGUACCAGUUGTT against Cmpk1,2.58 (active)
13,GGAACUGGCCAAGUUUAAATT against Ing3,0.653
14,GCACUUAUGAUGUCCUAUUTT against Sema4b,0.606
15,GGUUUGUGUCUAAGGAAUUTT against Klhdc7a,-0.203
16,CCAUAGACUAUUAUCCUUATT against Uhrf1bp1l,-0.282
17,GAGCAUAGAAACCAUGCACTT against Acot2,-0.621
18,GGAAAGAGAAAAACAACCATT against Cngb3,-0.522
19,GGGUAUUCAUGAUGUCUUUTT against Kctd6,1.39
20,CCACUUUCUAGAAAUCCUATT against Tmem41a,-2.14 (active)
21,GGUCCGAAAGGCAGCUAUATT against Fcer1g,-2.17 (active)
22,GGAAACAAAAGGAUUUCUGTT against Fbxl13,1.24

row,Sequence,z-score
1,GGCCACCAAGAAAUUCAAATT against Cd22,4.16 (active)
2,GGACACGUUUCUGUGUUGUTT against Tspan32,0.304
3,GGAAUUCCUCUGUAUGAAATT against Pgr,-0.824
4,GCCAACUAGAAAACAACUGTT against Pdzd11,1.6
5,CCCUAUUUGUCAACGAUUATT against Lrrc24,-0.662
6,GGAAGCAAGUAUCCCGAAUTT against Snhg11,-2.58 (active)
7,GGCAGUGUACAUCUGGAUATT against Olfr611,1.85
8,GCAAGCAGACUUGUCCUUCTT against Hnrnpc,-0.155
9,GGUUGAAUAUACUUAGCACTT against Gm5082,0.947
10,GGCUACCUACAGCACCAACTT against Esyt1,-1.58
11,GGAAGAUGAAGAUGAGAAUTT against Igbp1b,-1.24
12,GGACGGUGACAAGAACAACTT against Tnnc1,1.72
13,CAAACCUUGUUGCCAUGACTT against Olfr406,0.0688
14,GGUCAACAUUAAAAUACUGTT against Map2k4,-0.0649
15,CCAUAUAACUGCCAAUAAUTT against Ankrd7,-2.02 (active)
16,GGACCAUAAGCACAUGAUUTT against Prl7c1,0.668
17,GGAAAUCACUGGUUUUCAATT against Asah2,2.88 (active)
18,GGAGAAGGUUUUGAUGUGGTT against Drg1,-1.31
19,GCAGUGCUCUUUAGCAUAATT against Zfp689,1.01
20,GGAUAUGCUGUGAAGUAUUTT against Plekhf2,1.68
21,GGUAACAAUCACCAUAUUCTT against 1700029F12Rik,-1.94
22,GGUACAGAACAUGUUCUAATT against Klf4,1.18

row,Sequence,z-score
1,CCAAUUGUGAGAAGAGUGUTT against Cog7,-0.46
2,GCUUUUCACAUGAUGUGUUTT against Klrb1a,-0.5
3,CCCUCAAUGCUGGAAAACCTT against Nol4,-1.43
4,GGGAUGCUAACAGGUGUCATT against Tkfc,-0.12
5,CGAGAAUACAUUGAGGAGUTT against Hook2,0.926
6,GGUGCUACAAGUGUACUGATT against Zswim2,-2.14 (active)
7,GGAAGAGAGCGAUUAAAUUTT against Rsrc2,0.839
8,GGAUGAAUCUGAAGAUUCCTT against Nol3,0.113
9,CCUACUCUGGUAAAACCUUTT against Immp1l,-0.365
10,GGACAUCAUGGACCUGAAGTT against Bmerb1,-0.582
11,GCAACAAUAAAUCGUACAGTT against Nupr1,0.246
12,GCUGGUGCAUUACUGAGGUTT against Olfr69,0.434
13,GGAUCCUCGGGAGUACAUGTT against Crybg3,0.287
14,CCUCGAACCAAGAUGUUCATT against Pdzrn3,0.851
15,GCCUUGACGAUAGAUUAUUTT against Irf2,1.36
16,GGAAGUAGAUUUGAAGUUGTT against Btbd35f1,0.256
17,GGACUACCUAUGGUUAAAATT against Nup93,-1.58
18,CCAUUUCUCACCAGUGAUCTT against Gm5535,-2.61 (active)
19,GGUUGUAACAAACAUACUCTT against Sstr4,2.99 (active)
20,GGUGUUGGCUCACAACCAATT against Fam234b,-1.67
